{
  "source": "the supplement of paper PMC3334620",
  "note": "In all, about 33,000 sequences were measured (“E-score (-0.5 to 0.5)”: median about -0.035, highest 2% from about 0.34 on). This is one part of a sample in which the highest values are shown more often than they occur.",
  "data": [
    {"molecular_target": "T1, Mot3 (UniProt P54785)", "T1 sequence": "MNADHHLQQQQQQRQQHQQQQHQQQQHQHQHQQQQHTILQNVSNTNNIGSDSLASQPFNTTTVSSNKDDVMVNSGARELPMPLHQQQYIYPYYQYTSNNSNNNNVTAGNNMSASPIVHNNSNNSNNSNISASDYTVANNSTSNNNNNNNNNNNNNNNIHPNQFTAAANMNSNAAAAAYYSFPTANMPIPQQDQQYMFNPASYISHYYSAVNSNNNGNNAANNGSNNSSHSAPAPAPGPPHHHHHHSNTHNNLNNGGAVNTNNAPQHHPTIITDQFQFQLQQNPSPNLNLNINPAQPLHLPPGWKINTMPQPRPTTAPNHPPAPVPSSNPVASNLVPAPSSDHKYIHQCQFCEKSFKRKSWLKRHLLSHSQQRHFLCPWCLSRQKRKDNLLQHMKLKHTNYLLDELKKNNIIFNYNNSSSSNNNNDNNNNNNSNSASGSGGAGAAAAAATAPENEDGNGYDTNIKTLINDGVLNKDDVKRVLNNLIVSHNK", "assay": "PBM E-score (8-mer binding enrichment) (E-score (-0.5 to 0.5)); higher = stronger / more preferred TF binding", "settings": "protein concentration: 200 nM; construct: GST-full length", "procedure": "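Universal 'all 10-mer' protein binding microarrays (Agilent AMADID 015681) probed with GST-tagged S. cerevisiae TFs (full-length or DBD) made by in vitro transcription/translation (PURExpress), about 100-200 nM. Bound TF was detected with fluorescent anti-GST. Each ungapped 8-mer (which stands for itself and its reverse complement) is scored by the PBM enrichment score (E-score), a modified Wilcoxon-Mann-Whitney statistic from -0.5 to +0.5, computed with the Universal PBM Analysis Suite. Scale: above 0.35 generally sequence-specific binding.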", "values": [
      {"sequence": "AGGCCTCA", "PBM E-score": -0.247},
      {"sequence": "GGCATGCA", "PBM E-score": 0.146},
      {"sequence": "CCCTTGCG", "PBM E-score": -0.214},
      {"sequence": "ATGTTTTA", "PBM E-score": 0.362},
      {"sequence": "GACAGGTA", "PBM E-score": 0.25},
      {"sequence": "AGAGACGA", "PBM E-score": -0.246},
      {"sequence": "AACATGAG", "PBM E-score": 0.277},
      {"sequence": "ACACAAGT", "PBM E-score": 0.164},
      {"sequence": "AAGCACCT", "PBM E-score": 0.0273},
      {"sequence": "CGGTCTCC", "PBM E-score": -0.283},
      {"sequence": "CATAGTGC", "PBM E-score": 0.117},
      {"sequence": "ACCGTACG", "PBM E-score": -0.116},
      {"sequence": "CCTAGGAA", "PBM E-score": 0.018},
      {"sequence": "CGCGCCAA", "PBM E-score": -0.0132},
      {"sequence": "AGGAAACG", "PBM E-score": 0.339},
      {"sequence": "CACATGTG", "PBM E-score": 0.194},
      {"sequence": "CACTTCTG", "PBM E-score": -0.0864},
      {"sequence": "CTGCCTCA", "PBM E-score": -0.15},
      {"sequence": "ACGTTGTG", "PBM E-score": 0.137},
      {"sequence": "CATACGCG", "PBM E-score": 0.155},
      {"sequence": "ATCGAACA", "PBM E-score": -0.0411},
      {"sequence": "CAACATAA", "PBM E-score": 0.289},
      {"sequence": "AAATGTAG", "PBM E-score": 0.151},
      {"sequence": "CAGAGAGC", "PBM E-score": -0.316},
      {"sequence": "ACATTACA", "PBM E-score": 0.357},
      {"sequence": "CTACACAG", "PBM E-score": 0.348},
      {"sequence": "ACTGTTGG", "PBM E-score": -0.221},
      {"sequence": "CCTGCAAC", "PBM E-score": 0.144},
      {"sequence": "ACATGACT", "PBM E-score": 0.211},
      {"sequence": "CTAACATA", "PBM E-score": 0.156},
      {"sequence": "ATCCTTAA", "PBM E-score": 0.00499},
      {"sequence": "TACGCAAA", "PBM E-score": 0.206},
      {"sequence": "GGAGGTAC", "PBM E-score": 0.0528},
      {"sequence": "AACCGACA", "PBM E-score": 0.0529},
      {"sequence": "TATGGCAA", "PBM E-score": -0.0849},
      {"sequence": "GCGTGTAC", "PBM E-score": 0.337},
      {"sequence": "CTAGGTAC", "PBM E-score": 0.26},
      {"sequence": "ATAGGCTC", "PBM E-score": 0.207},
      {"sequence": "ATATGTAA", "PBM E-score": 0.346},
      {"sequence": "AAAGGGCC", "PBM E-score": -0.132},
      {"sequence": "ATTACACA", "PBM E-score": 0.438},
      {"sequence": "TATGTAGA", "PBM E-score": 0.333},
      {"sequence": "CAATGTAG", "PBM E-score": 0.234},
      {"sequence": "CGATGTAG", "PBM E-score": 0.103},
      {"sequence": "AGCAGTAG", "PBM E-score": -0.226},
      {"sequence": "AACTTCGC", "PBM E-score": -0.0198},
      {"sequence": "ATTTTTAA", "PBM E-score": 0.156},
      {"sequence": "CTTTTTAC", "PBM E-score": 0.21},
      {"sequence": "AATGTAAT", "PBM E-score": 0.377},
      {"sequence": "GGATGTTA", "PBM E-score": 0.172},
      {"sequence": "AGTAGGCG", "PBM E-score": 0.0255},
      {"sequence": "AGAACTAT", "PBM E-score": -0.0425},
      {"sequence": "CTACATGA", "PBM E-score": 0.361},
      {"sequence": "AGCCTCAA", "PBM E-score": -0.265},
      {"sequence": "ATGCCCCC", "PBM E-score": -0.266},
      {"sequence": "AAGGAAAG", "PBM E-score": 0.441},
      {"sequence": "ACACTCCA", "PBM E-score": -0.141},
      {"sequence": "CATAGAAC", "PBM E-score": -0.0217},
      {"sequence": "GACAGGAC", "PBM E-score": -0.231},
      {"sequence": "AGGTACCC", "PBM E-score": 0.361},
      {"sequence": "AAAAGGCA", "PBM E-score": 0.478},
      {"sequence": "GCAAGGGA", "PBM E-score": -0.155},
      {"sequence": "CCAAGCGG", "PBM E-score": -0.135},
      {"sequence": "GGCAGGTA", "PBM E-score": 0.277},
      {"sequence": "GTTACGTA", "PBM E-score": 0.177},
      {"sequence": "GAATTATA", "PBM E-score": 0.0628},
      {"sequence": "CACTTTTA", "PBM E-score": 0.117},
      {"sequence": "AGGTACCT", "PBM E-score": 0.434},
      {"sequence": "AGGCTCCG", "PBM E-score": 0.223},
      {"sequence": "TCTTAACA", "PBM E-score": 0.346},
      {"sequence": "GCAGTCAC", "PBM E-score": 0.305},
      {"sequence": "GTACCTAC", "PBM E-score": 0.405},
      {"sequence": "AAACTTCC", "PBM E-score": -0.145},
      {"sequence": "CGCTCCTC", "PBM E-score": -0.269},
      {"sequence": "GACCTCAC", "PBM E-score": -0.243},
      {"sequence": "ACAACAAT", "PBM E-score": 0.182},
      {"sequence": "CCGCAAGG", "PBM E-score": -0.128},
      {"sequence": "AGAAGGTA", "PBM E-score": 0.347},
      {"sequence": "AAGTCCAC", "PBM E-score": -0.187},
      {"sequence": "AAGATTGT", "PBM E-score": 0.126},
      {"sequence": "GATCCATA", "PBM E-score": -0.201},
      {"sequence": "ACCAGCGT", "PBM E-score": -0.0988},
      {"sequence": "GATCTAGC", "PBM E-score": -0.194},
      {"sequence": "TCAAGGAA", "PBM E-score": 0.363},
      {"sequence": "AGTGCCAG", "PBM E-score": -0.0756},
      {"sequence": "GCGCTCGA", "PBM E-score": -0.00313}
    ]}
  ]
}
